PubChem BioAssay AID1159580 (chemical genetic matrix, 2015)
Where “and” joins values, the source holds several entries; their conditions need not be identical. Identical values can stand only once. The campaign covered roughly 5,500 compounds. About 2,000 (36%) were called active. Roughly 18% stayed inconclusive and do not appear here. Cut-off read from the data, not from the text of the source: active = normalized growth mostly below about 0.91 (no sharp cut-off); inconclusive = no clear call, values can overlap the other calls; inactive = mostly above about 0.92. Some of the results follow.

Assay: chemical genetic growth profiling, strain panel (AID 1159580);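 note: tested at 20 µM; growth read once vehicle control cultures reached saturation at 30 °C; 1 = growth at the plate median or of vehicle wells; lower values mean less growth of the strain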
Settings: S. cerevisiae deletion strains, growth OD

Measured: normalized growth

CCC(C)C(NC)C(=O)O (centres undefined)
inactive: locus YAL013W, strain DEP1, stronger effect = lower value 1.02 | locus YAL021C, strain ccr4, stronger effect = lower value 1.03 | locus YAL026C, strain drs2, stronger effect = lower value 1.02 | locus YAL030W, strain snc1, stronger effect = lower value 1.01 | locus YBL061C, strain skt5, stronger effect = lower value 1.03 | locus YBR009C, strain hhf1, stronger effect = lower value 1.02 | locus YBR021W, strain FUR4, stronger effect = lower value 1.01 | locus YBR023C, strain chs3, stronger effect = lower value 1.02 | locus YBR171W, strain sec66, stronger effect = lower value 1.05 | locus YBR229C, strain ROT2, stronger effect = lower value 0.947 | locus YBR231C, strain swc5, stronger effect = lower value 1.01 | locus YBR279W, strain paf1, stronger effect = lower value 1.01 | locus YCL011C, strain gbp2, stronger effect = lower value 1.02 | locus YCL016C, strain dcc1, stronger effect = lower value 1.03 | locus YCL029C, strain bik1, stronger effect = lower value 0.982 | locus YCL061C, strain MRC1, stronger effect = lower value 1.03 | locus YCL069W, strain vba3, stronger effect = lower value 1.02 | locus YCR088W, strain abp1, stronger effect = lower value 1 | locus YDL005C, strain med2, stronger effect = lower value 1.02 | locus YDL035C, strain GPR1, stronger effect = lower value 0.981 | locus YDL040C, strain nat1, stronger effect = lower value 1.01 | locus YDL074C, strain BRE1, stronger effect = lower value 1.01 | locus YDL101C, strain DUN1, stronger effect = lower value 0.983 | locus YDL134C, strain PPH21, stronger effect = lower value 0.984 | locus YDL185W, strain tfp1, stronger effect = lower value 0.986 | locus YDL192W, strain arf1, stronger effect = lower value 1 | locus YDR001C, strain nth1, stronger effect = lower value 1.02 | locus YDR069C, strain doa4, stronger effect = lower value 1.02 | locus YDR101C, strain arx1, stronger effect = lower value 1 | locus YDR137W, strain rgp1, stronger effect = lower value 1.06 | locus YDR159W, strain sac3, stronger effect = lower value 1.02 | locus YDR162C, strain NBP2, stronger effect = lower value 0.966 | locus YDR195W, strain ref2 0.985 | locus YDR297W, strain sur2, stronger effect = lower value 1.01 | locus YDR318W, strain mcm21, stronger effect = lower value 0.985 | locus YDR334W, strain swr1, stronger effect = lower value 1.02 | locus YDR335W, strain msn5, stronger effect = lower value 1.01 | locus YDR388W, stronger effect = lower value 0.994 | locus YDR392W, strain spt3, stronger effect = lower value 0.986 | locus YDR502C, strain sam2, stronger effect = lower value 0.997 | locus YEL003W, strain gim4, stronger effect = lower value 1.01 | locus YEL037C, strain rad23, stronger effect = lower value 1.02 | locus YEL061C, strain CIN8 (second series), stronger effect = lower value 1.02 | locus YEL061C, strain CIN8, stronger effect = lower value 0.983 | locus YER015W, strain faa2, stronger effect = lower value 1.02 | locus YER016W, strain bim1, stronger effect = lower value 1.01 | locus YER110C, stronger effect = lower value 0.979 | locus YER111C, strain swi4, stronger effect = lower value 1.03 | locus YER155C, strain BEM2 (second series), stronger effect = lower value 1.01 | locus YER155C, strain BEM2, stronger effect = lower value 1 | locus YER167W, strain BCK2, stronger effect = lower value 0.975 | locus YFR010W, strain ubp6, stronger effect = lower value 1.03 | locus YGL078C, strain dbp3, stronger effect = lower value 0.999 | locus YGL086W, strain mad1, stronger effect = lower value 1.01 | locus YGL167C, strain pmr1, stronger effect = lower value 1.02 | locus YGL173C, strain kem1, stronger effect = lower value 1.03 | locus YGL227W, strain vid30, stronger effect = lower value 1.02 | locus YGL240W, strain doc1, stronger effect = lower value 1.01 | locus YGL248W, strain PDE1, stronger effect = lower value 0.982 | locus YGL253W, strain hxk2, stronger effect = lower value 1.02 | locus YGR135W, strain pre9, stronger effect = lower value 0.99 | locus YGR252W, strain gcn5, stronger effect = lower value 0.986 | locus YHR013C, strain ard1, stronger effect = lower value 1.03 | locus YHR027C, strain rpn1, stronger effect = lower value 1.03 | locus YHR030C, strain SLT2, stronger effect = lower value 0.985 and 1.06 | locus YHR079C, strain IRE1 (second series), stronger effect = lower value 0.991 | locus YHR079C, strain IRE1, stronger effect = lower value 1.09 | locus YHR094C, strain hxt1, stronger effect = lower value 0.977 | locus YHR129C, strain ARP1, stronger effect = lower value 0.99 | locus YHR142W, strain chs7, stronger effect = lower value 1.02 | locus YHR200W, strain rpn10, stronger effect = lower value 0.986 | locus YIL066C, strain RNR3, stronger effect = lower value 0.944 | locus YIL073C, strain SPO22, stronger effect = lower value 0.972 | locus YIL125W, strain kgd1, stronger effect = lower value 0.982 | locus YIR030C, strain dcg1, stronger effect = lower value 0.99 | locus YJL092W, strain hpr5, stronger effect = lower value 1.03 | locus YJL095W, strain BCK1 (second series), stronger effect = lower value 1.01 | locus YJL095W, strain BCK1, stronger effect = lower value 1.05 | locus YJL115W, strain asf1, stronger effect = lower value 1.03 | locus YJL129C, strain trk1, stronger effect = lower value 1.05 | locus YJL134W, strain LCB3, stronger effect = lower value 0.967 | locus YJL154C, strain vps35, stronger effect = lower value 1.01 | locus YJL164C, strain tpk1, stronger effect = lower value 1.03 | locus YJL166W, strain qcr8, stronger effect = lower value 1.02 | locus YJL168C, strain set2, stronger effect = lower value 0.993 | locus YJL187C, strain SWE1 (second series), stronger effect = lower value 1 | locus YJL187C, strain SWE1, stronger effect = lower value 1.01 | locus YJR043C, strain POL32, stronger effect = lower value 0.969 | locus YJR066W, strain TOR1, stronger effect = lower value 1 | locus YKL009W, strain mrt4, stronger effect = lower value 1.01 | locus YKL068W, stronger effect = lower value 0.973 | locus YKL085W, strain MDH1 (second series), stronger effect = lower value 0.979 | locus YKL085W, strain MDH1, stronger effect = lower value 0.979 | locus YKL160W, strain elf1, stronger effect = lower value 1.02 | locus YKL190W, strain CNB1, stronger effect = lower value 1 | locus YKR001C, strain vps1, stronger effect = lower value 1 | locus YKR026C, strain gcn3, stronger effect = lower value 1.02 | locus YKR091W, strain srl3, stronger effect = lower value 1 | locus YLL001W, strain dnm1, stronger effect = lower value 1.03 | locus YLL026W, stronger effect = lower value 1.01 | locus YLL041C, strain sdh2, stronger effect = lower value 1.02 | locus YLR027C, strain aat2, stronger effect = lower value 1.02 | locus YLR039C, strain RIC1, stronger effect = lower value 0.995 | locus YLR058C, strain SHM2, stronger effect = lower value 0.935 | locus YLR102C, strain apc9, stronger effect = lower value 0.985 | locus YLR113W, strain HOG1, stronger effect = lower value 1.09 | locus YLR221C, strain rsa3, stronger effect = lower value 1.03 | locus YLR258W, strain gsy2, stronger effect = lower value 1.01 | locus YLR262C, strain YPT6 (second series), stronger effect = lower value 1.05 | locus YLR262C, strain YPT6, stronger effect = lower value 0.989 | locus YLR268W, strain sec22, stronger effect = lower value 1.03 | locus YLR320W, strain mms22, stronger effect = lower value 1.03 | locus YLR330W, strain CHS5, stronger effect = lower value 0.987 | locus YLR342W, strain FKS1 (second series), stronger effect = lower value 0.977 | locus YLR342W, strain FKS1, stronger effect = lower value 1.01 | locus YLR357W, strain rsc2, stronger effect = lower value 1.02 | locus YLR370C, strain arc18, stronger effect = lower value 1.03 | locus YLR371W, strain rom2, stronger effect = lower value 0.982 | locus YLR384C, strain iki3, stronger effect = lower value 1.01 | locus YLR418C, strain cdc73, stronger effect = lower value 0.971 | locus YML016C, strain PPZ1, stronger effect = lower value 0.992 | locus YML032C, strain rad52, stronger effect = lower value 0.963 | locus YML120C, strain ndi1, stronger effect = lower value 1.01 | locus YML124C, strain tub3, stronger effect = lower value 0.997 | locus YMR058W, strain fet3, stronger effect = lower value 1.03 | locus YMR078C, strain ctf18, stronger effect = lower value 0.985 | locus YMR125W, strain sto1, stronger effect = lower value 1.01 | locus YMR129W, stronger effect = lower value 1.02 | locus YMR205C, strain PFK2, stronger effect = lower value 1.03 | locus YMR223W, strain ubp8, stronger effect = lower value 0.991 | locus YMR231W, strain pep5, stronger effect = lower value 1.01 | locus YMR307W, strain GAS1, stronger effect = lower value 1.02 | locus YNL067W, strain RPL9B, stronger effect = lower value 1.03 | locus YNL071W, strain lat1, stronger effect = lower value 1.02 | locus YNL128W, strain TEP1, stronger effect = lower value 0.986 | locus YNL183C, strain NPR1, stronger effect = lower value 0.998 | locus YNL209W, strain ssb2, stronger effect = lower value 1.01 | locus YNL233W, strain BNI4, stronger effect = lower value 1.04 | locus YNL248C, strain rpa49, stronger effect = lower value 1.02 | locus YNL250W, strain rad50, stronger effect = lower value 0.962 | locus YNL271C, strain bni1, stronger effect = lower value 0.992 | locus YNL298W, strain CLA4, stronger effect = lower value 0.988 | locus YNL307C, strain MCK1, stronger effect = lower value 0.988 | locus YNL322C, strain KRE1 (second series), stronger effect = lower value 1.02 | locus YNR049C, strain mso1, stronger effect = lower value 1.02 | locus YNR052C, strain pop2, stronger effect = lower value 1.01 | locus YOL012C, strain htz1 0.872 | locus YOL147C, strain pex11, stronger effect = lower value 0.976 | locus YOR001W, strain rrp6, stronger effect = lower value 1.02 | locus YOR061W, strain CKA2, stronger effect = lower value 0.961 | locus YOR069W, strain VPS5, stronger effect = lower value 0.984 | locus YOR070C, strain gyp1, stronger effect = lower value 1.03 | locus YOR080W, strain dia2, stronger effect = lower value 1.02 | locus YOR083W, strain WHI5, stronger effect = lower value 1.02 | locus YOR106W, strain vam3, stronger effect = lower value 1.02 | locus YOR136W, strain idh2, stronger effect = lower value 0.994 | locus YOR144C, strain elg1, stronger effect = lower value 0.993 | locus YOR184W, strain ser1, stronger effect = lower value 0.989 | locus YOR231W, strain MKK1, stronger effect = lower value 1.08 | locus YOR265W, strain rbl2, stronger effect = lower value 1.01 | locus YOR270C, strain vph1, stronger effect = lower value 1.05 | locus YOR290C, strain snf2, stronger effect = lower value 1.02 | locus YOR316C, strain cot1, stronger effect = lower value 0.993 | locus YPL051W, strain arl3, stronger effect = lower value 1.04 | locus YPL078C, strain atp4, stronger effect = lower value 1.02 | locus YPL106C, strain sse1, stronger effect = lower value 1.01 | locus YPL240C, strain hsp82, stronger effect = lower value 1 | locus YPL241C, strain CIN2, stronger effect = lower value 0.98 | locus YPL256C, strain CLN2, stronger effect = lower value 1.09 | locus YPR119W, strain clb2, stronger effect = lower value 0.991 | locus YPR141C, strain kar3, stronger effect = lower value 0.978 | locus YPR163C, strain tif3, stronger effect = lower value 0.985 | locus YPR167C, strain met16, stronger effect = lower value 0.989 | strain wtn01, stronger effect = lower value 1.01
